Rows were chosen to be rich in hits. Some 1.8% of all compounds tested hit in one or more screens of this group.
F508del corr = F508del CFTR correction, initial screen, CFBE line, single point | CFBE cells, YFP halide quenching; stimulated with forskolin plus potentiator P3; % fluorescence drop versus neutral controls | activity (quench increase), % at 7.58 µM | actives 0.36% (n = 350,000);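 active = mean added fluorescence quench of at least 8% versus neutral control, with both replicates also reaching 8%; inconclusive = only one of the mean or replicate conditions met; inactive = mean below 8% and not both replicates reaching 8%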;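 also: cells transiently co-express mutant CFTR-F508del with the halide-sensitive YFP; corrector assay measuring rescue of mutant channel to the surface after 24 h compound exposure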
PAX8 inh HTS = inhibitors of PAX8-driven TPO luciferase reporter, primary screen, RMG-I cells, single concentration; SteadyGlo, 24 h; inhibition, % at 12.6 µM; actives 1.2% (n = 360,000);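 active = mean replicate inhibition at least 60% with every replicate also reaching 60%; inconclusive = only one of the two criteria is met; inactive = mean below 60% and not all replicates reaching 60%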;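 also: luciferase light reporting Pax8 driven TPO promoter activity; plate controls were median of neutral control wells for no effect and mitoxantrone controls for full effect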
EWS-Fli block = EWS/Fli-driven NR0B1 reporter inhibitors, primary screen, A673 cells, NR0B1 luciferase, luminescence, MLPCN library; AID 651661, 2012; viability-normalised; inhibition, % at 12.6 µM; actives 0.67% (n = 350,000);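 active = mean inhibition of at least 50% after viability correction, with every replicate also passing that limit; inconclusive = mean reaches 50% but only one of two replicates passes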;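 also: firefly luciferase signal divided by Alamar Blue viability fluorescence both relative to DMSO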
LGR2 antag = inhibitors of bursicon-induced LGR2 CRE-luciferase signal, primary screen, cell-based, HEK293, CRE-luciferase reporter, bursicon stimulation; Drosophila bursicon receptor LGR2 (rickets); bursicon-stimulated, 4 h; AID 720647, 2013; actives 0.35% (n = 380,000); inhibition, % at 9.99 µM;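 active = drop in luminescence signal, shown as inhibition above about 50% in the replicate tests, limit read from the data, passing the limit was not always enough; inconclusive = probably only some replicates passing the limit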;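 also: agonist challenge used bursicon conditioned medium at about half maximal strength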
* hit, by the source's call; ? = inconclusive; / = not tested or not shown; ! = a repeat was not active.

SMILES | F508del corr | PAX8 inh HTS | EWS-Fli block | LGR2 antag
CC(=O)Nc1ccc(-c2ccnc3c2CC(C(=O)NCC2CC2)O3)cc1 (configuration not stated) | 0.7 | 19.0 | 6.2 | 12.4
COc1ccc(NC(=O)Nc2ccc3c(c2)C(=O)N([C@@H](C)CO)C[C@H](C)[C@H](CN(C)Cc2ccc(C(F)(F)F)cc2)OCCCC[C@@H](C)O3)cc1 | -2.7 | 57.1 | 3.7 | -3.5
C[C@@H]1CCCCO[C@H](CN(C)S(=O)(=O)c2cccs2)[C@@H](C)CN([C@@H](C)CO)C(=O)c2cc(NS(=O)(=O)c3ccc(Cl)cc3)ccc2O1 | 1.6 | 68.4* | 6.5 | 3.1
O=C(Oc1c(CN2CCOCC2)cc(Cl)c2cccnc12)c1cccs1 | 6.2 | 71.3* | 27.3 | 12.3
Cc1cc(Br)c(NC(=O)C(C)Sc2nnnn2C)c(Br)c1 (configuration not stated) | 11.9* | 29.6 | -2.2 | -5.7
Cc1ccc(S(=O)(=O)Nc2ccc3c(c2)CC(=O)N([C@@H](C)CO)C[C@@H](C)[C@@H](CN(C)Cc2ccc(Cl)c(Cl)c2)O3)cc1 | 10.9* | -0.6 | 15.4 | 28.3
CCc1ccc(Nc2n[n+](-c3ccccc3)c(-c3ccc(N(CC)CC)cc3)s2)cc1 | 2.7 | 82.1* | 26.9 | 8.4
Cc1cc(C(=O)N/N=C/c2ccc3c(c2)OCO3)c2ccccc2n1 | 19.4* | 10.9 | 46.6 | -14.1
Cc1cccc(NC(=O)CN2C(=O)C3CC=CCC3C2=O)c1C (configuration not stated) | / | -8.9 | -4.4 | -16.4
CC1(C(=O)NCc2ccco2)Cc2c(-c3cccc(C(F)(F)F)c3)ccnc2O1 (configuration not stated) | 7.4 | 10.1 | 39.0 | 5.3
CC(C)NC(=O)N[C@H]1CC[C@@H](CCn2cc(-c3ccccc3)nn2)O[C@H]1CO | -0.7 | -13.9 | -0.2 | -0.5
C[C@@H]1CN([C@H](C)CO)C(=O)c2cc(NC(=O)c3ccncc3)ccc2O[C@H]1CN(C)Cc1ccc(-c2ccccc2)cc1 | -4.1 | 11.0 | 14.2 | 6.2
O=C(NCCO)c1cccc2c1-c1ccccc1C2=O | 1.4 | -17.8 | -12.2 | 30.6
COc1ccc2nc(SCC(=O)NC3CCCC3)c(C)cc2c1 | -0.2 | 13.8 | 55.1* | 2.9
C[C@H](CO)N1C[C@H](C)[C@@H](CN(C)Cc2ccc(-c3ccccc3)cc2)Oc2ccc(NC(=O)Nc3ccc(C(F)(F)F)cc3)cc2CC1=O | 3.4 | 67.9* | 6.8 | 23.7
O=C1CN(S(=O)(=O)Cc2ccccc2)C[C@H]2[C@H](c3ccc(C#CC4CC4)cc3)[C@H](CO)N12 | -3.1 | 5.4 | 7.2 | -0.3
COc1cccc(/C=N/Nc2cc(-n3nc(C)cc3-c3ccccc3)ncn2)c1O | / | 24.0 | / | 14.9
C=C[C@H]1[C@H](O[C@@H]2O[C@H](CO)[C@@H](O)[C@H](O)[C@H]2O)OC=C2C(=O)OCC[C@]21O | -1.1 | -14.3 | -6.1 | -20.0
Cc1c(P(=S)(c2ccccc2)c2ccccc2)[n+]2ccccc2n1C/C=C/c1ccccc1 | 2.5 | 100.6* | 21.4 | 32.4
CSc1nnc(C)c(=O)n1COC(=O)c1ccc(S(=O)(=O)N(C)C)cc1 | / | -9.5 | / | 10.7
C[C@@H]1CN([C@H](C)CO)C(=O)c2cc(NC(=O)Nc3ccc(F)cc3)ccc2O[C@@H](C)CCCCO[C@H]1CN(C)Cc1ccc(C(F)(F)F)cc1 | -3.7 | 106.6* | 69.9* | -13.4
C[C@@H]1CCCCO[C@H](CN(C)C(=O)Nc2ccc(C(F)(F)F)cc2)[C@@H](C)CN([C@@H](C)CO)C(=O)c2cc(NC(=O)NC3CCCCC3)ccc2O1 | 1.6 | 29.3 | 5.6 | 11.1
CC(=NNC(=S)N1CC2CCC(CC2)C1)c1cnccn1 | 10.7* | 16.2 | 2.7 | -0.6
O=c1oc2cc(S(=O)(=O)NCCCO)ccc2c2ccc(S(=O)(=O)NCCCO)cc12 | 0.0 | -22.7 | 3.0 | 6.2
Cc1cc(Nc2cccc([N+](=O)[O-])c2)c2ccccc2n1 | 0.9 | 10.6 | 18.4 | 11.8
C[C@@H]1CCCCO[C@H](CN(C)Cc2ccc(C(F)(F)F)cc2)[C@H](C)CN([C@@H](C)CO)C(=O)c2cc(NC(=O)Nc3ccc(F)cc3)ccc2O1 | -2.6 | 91.3* | 15.6 | 9.1
O=C(C[C@@H]1C[C@H]2c3cc(NC(=O)Nc4ccc(C(F)(F)F)cc4)ccc3O[C@H]2[C@H](CO)O1)NCc1ccc(Cl)cc1 | 3.1 | 94.4* | 23.2 | 18.5
C[C@@H]1CN([C@H](C)CO)C(=O)c2cc(NS(=O)(=O)c3ccc(F)cc3)ccc2O[C@@H](C)CCCCO[C@@H]1CN(C)C(=O)c1ccncc1 | -2.8 | 2.7 | 4.3 | 10.3
COc1cccc(NC(=O)N(C)C[C@H]2OCc3ccccc3-c3c(n(C)c4ccccc34)C(=O)N([C@H](C)CO)C[C@H]2C)c1 | 8.4*! | 19.8 | 11.4 | -15.6
